The other results are listed elsewhere or left out. Inconclusive results are not listed. Active and inactive are the calls of the source. Calls come from the whole dose curve; as a rule, active = well fitted inhibition curve with a large enough effect; inconclusive = small, poorly fitted or top-dose-only effect; inactive = no such curve, though single readings can be large or run the other way.
Assay: qHTS of pediatric cancer cell lines to identify multiple opportunities for drug repurposing: Orthogonal 3D viability screen for MG 63 (6-TG R) cells
Conditions: MG-63 (6-TG R) 3D spheroid viability, PI/Hoechst imaging, 72 h; series mostly up to 30.7 µM
Source text: Drug repurposing or repositioning has been offered as a strategy for drug development in oncology programs. This approach has special potential for childhood cancers and other rare or orphan diseases, where the expected return on new drug development has been a disincentive to pharmaceuticals. […] In this project we exploit the poly-pharmacology of drugs to discover new indications via phenotypic screening of a panel of 19 well-characterized cell lines derived from solid tumors seen in children and adolescents. The goal is to identify approved drugs with previously unrecognized anticancer properties that has the potential to reveal new mechanisms and biological processes involved in carcinogenesis or drug resistance. We employed a titration-based paradigm (quantitative high-throughput screening or qHTS), where all compounds were tested at multiple concentrations for their effect on cell viability. Concentration-response curves (CRCs) were derived directly from the primary screen, and both potency and efficacy values were used to identify compounds with robust bioactivity profiles. […] These two assays will be used to validate active compounds and assess the correlation of compound's potency in 2D vs 3D cultures on selected cell lines. Assay Submitter: Nathalia J. Martinez, National Center for Advancing Translational Sciences, National Institutes of Health, Rockville, MD, USA; email: natalia.martinez@nih.gov Shen, M et al. Quantitative high-throughput phenotypic screening of pediatric cancer cell lines identifies multiple opportunities for drug repurposing. Oncotarget 2017 Dec 19;9(4):4758-4772. PMID 29435139.
The cells were obtained from University of North Carolina (UNC), Pediatric Preclinical Testing Program (PPT), and Coriell Institute (CI). qHTS viability in 3D culture: Cells were assayed in phenol red-free growth media at a density of 1,000 cells/well, with the exception of Daoy, and SH-N-SH which were assayed at 1,500 cells/ well. Thirty muL of cells were dispensed into 384-well, ULA, round bottom plates (Corning) using a Multidrop dispenser. […] Spheroid viability was first determined by high-content imaging using Hoechst 33342 and Propidium Iodide (PI, ThermoFisher Scientific), followed by addition of CellTiter-Glo 3D (Promega). […] Plates were incubated for 30 min at RT on a VWR microplate shaker (300 rpm) and analyzed for luminescence intensity using a ViewLux High-throughput CCD imager equipped with clear filters. […] The data were exported to Excel, and the average fluorescent intensities were used to calculate the ratio of PI over Hoechst, which was used to quantify viability. […]

Structure (SMILES) | Potency
CC(NCc1ccc2c(c1)nc(NC(=O)c1ccc(-c3cn[nH]c3)s1)n2CC(C)(C)O)C(C)(C)C (centres undefined) | 722 nM (active)
CC[C@H]1CN2CCc3cc(OC)c(OC)cc3[C@@H]2C[C@@H]1C[C@H]1NCCc2cc(OC)c(OC)cc21 | 810 nM (active)
COc1c(C)c2c(c(O)c1C/C=C(\C)CCC(=O)O)C(=O)OC2 | 909 nM (active)
CC[C@]1(O)C[C@@H]2CN(CCc3c([nH]c4ccccc34)[C@@](C(=O)OC)(c3cc4c(cc3OC)N(C)[C@H]3[C@@](O)(C(=O)OC)[C@H](OC(C)=O)[C@]5(CC)C=CCN6CC[C@]43[C@@H]65)C2)C1 | inactive

From PubChem BioAssay AID1347140 (National Center for Advancing Translational Sciences (NCATS), 2019)
